# Source: PubChem (several laboratories)
# MIN6 prolif – MIN6 beta-cell proliferation induction. MIN6 cells proliferation, ATPlite luminescence, 48 h; cells starved in 0.2% serum; 100% = growth in 10% serum. proliferation, % at 10 µM. hit rate 0.29% among 330,000. AID 2380;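 active means compounds whose signal lies at least 3.5 SD above the mean of all wells on their plate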
# A3A deaminase – blocks human APOBEC3A ssDNA deamination; hit rate 0.41% among 330,000; P31941; inhibition, % at 20 µM; recombinant A3A, FAM/TAMRA ssDNA deamination fluorescence;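 active means at least 40% inhibition at 20 µM here, with at most 30% in a related deaminase screen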
# NRP1-CendR mod – NRP-1/CendR interaction modulation. hit rate 0.85% among 360,000. FAM-RPARPAR peptide binding to NRP-1, fluorescence polarization. inhibition, % at 25 µM. O14786;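 active means inhibition or corrected inhibition above about 18%, plus a signal ratio from 0.5 to 1.5, limit read from the data, passing the limit was not always enough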
# A3G deaminase – blocks human APOBEC3G single-stranded DNA deamination; Q9HC16; recombinant A3G, ssDNA deamination FAM/TAMRA fluorescence; inhibition, % at 20 µM; hit rate 0.28% among 330,000;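 active means inhibition of at least 40% at 20 µM, with no more than 30% in the related APOBEC3A deaminase screen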
# VLA-4 inh – inhibition in a human VLA-4 binding assay; P13612; VLA-4 expressing cells, ligand binding flow cytometry; inhibition, % (about 7 µM as worked out from the volumes in the protocol); hit rate 0.2% among 330,000; in the data active means inhibition above about 50%
# Target sequence (P13612 whole entry, looked up): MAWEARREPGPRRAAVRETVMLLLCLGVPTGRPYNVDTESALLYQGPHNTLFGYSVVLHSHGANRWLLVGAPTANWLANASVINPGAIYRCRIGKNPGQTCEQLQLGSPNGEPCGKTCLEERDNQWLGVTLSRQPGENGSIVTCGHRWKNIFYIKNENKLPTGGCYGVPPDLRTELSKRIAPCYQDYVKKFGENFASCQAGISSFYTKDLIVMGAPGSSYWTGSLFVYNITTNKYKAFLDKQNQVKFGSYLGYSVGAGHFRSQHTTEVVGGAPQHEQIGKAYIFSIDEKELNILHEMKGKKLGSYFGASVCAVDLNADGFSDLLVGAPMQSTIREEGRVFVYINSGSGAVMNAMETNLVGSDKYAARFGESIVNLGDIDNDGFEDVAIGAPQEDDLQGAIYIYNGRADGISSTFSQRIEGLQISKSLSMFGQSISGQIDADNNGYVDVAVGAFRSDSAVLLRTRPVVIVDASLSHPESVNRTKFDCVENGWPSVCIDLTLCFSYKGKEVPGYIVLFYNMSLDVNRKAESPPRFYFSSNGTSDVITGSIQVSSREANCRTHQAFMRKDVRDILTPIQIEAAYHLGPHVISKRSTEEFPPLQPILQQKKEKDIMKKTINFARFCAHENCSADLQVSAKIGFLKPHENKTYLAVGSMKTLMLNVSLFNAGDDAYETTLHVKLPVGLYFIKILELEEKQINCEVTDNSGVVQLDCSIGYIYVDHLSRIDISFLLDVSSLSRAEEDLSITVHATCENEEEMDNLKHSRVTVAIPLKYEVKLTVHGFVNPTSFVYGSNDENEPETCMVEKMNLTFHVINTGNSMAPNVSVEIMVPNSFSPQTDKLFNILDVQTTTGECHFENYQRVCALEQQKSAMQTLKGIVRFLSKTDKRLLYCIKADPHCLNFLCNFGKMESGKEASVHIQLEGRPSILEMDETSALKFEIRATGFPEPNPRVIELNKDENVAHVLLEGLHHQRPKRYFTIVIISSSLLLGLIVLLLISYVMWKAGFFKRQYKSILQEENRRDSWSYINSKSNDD
# A number is an active result; n = inactive; x = no result given; ! = repeats disagree. Compounds with a hit are over-represented: about 1.8% of the library has one in this group of screens.
SMILES,MIN6 prolif,A3A deaminase,NRP1-CendR mod,A3G deaminase,VLA-4 inh
CC(Sc1nnnn1C1CC1)C(=O)N1c2ccccc2NC(=O)C1(C)C (centres undefined),n,n,25.6,n,n
CN(C(=O)CN1C(=O)c2cccc(N)c2C1=O)C1CCCCC1,n,n,n,n,n
Cc1cccc(C)c1OCC(=O)OCC(=O)Nc1ccc(Cl)cn1,n,n,n,n,n
O=C1CCC(=O)N1c1ccc(-c2nc3sc4c(c3c(=O)o2)CCC4)cc1,n,n,n,n,n
COc1ccc(CNC(=O)[C@@H]2CC=C[C@@H]3CCN(Cc4ccc(Cl)c(Cl)c4)C(=O)[C@@H]32)cc1,n,n,30.1,n,n
Cc1nn(C)c(C(=O)NC2C3CC4CC(C3)CC2C4)c1Cl (centres undefined),7.7,n,n,n,n
COc1ccc(C(=O)N2CCC(C(=O)NCc3ccccn3)CC2)cc1,n,n,34.8,n,n
OCC[C@H]1C[C@H](O)[C@@H](O)[C@]2(CCCO2)O1,n,n,37.8,n,n
Cc1ccc(Nc2c(-c3ccccc3O)nc3ncccn23)cc1,n,n,25,n,n
CC(=O)c1ccccc1NC(=O)COC(=O)CCC1CCCC1,n,n,n,n,n
CC(C)n1cnc2c(Nc3ccc(F)c(Cl)c3)nc(NCCO)nc21,n,n,n,n,n
O=C(COC(=O)c1ccc2[nH]c3c(c2c1)CCCC3)Nc1ccc(Cl)cc1Cl,n,n,n,n,n
Clc1ccc(/C=N/c2c(-c3ccco3)nc3ccccn23)cc1,n,n,36.5,n,n
COc1ccc(CCN=C(N)NS(=O)(=O)c2cccs2)cc1OC,n,n,20,n,n
COc1ccc(/C=C/C(=O)OCC(=O)Nc2ccc3c(c2)OCO3)cc1,n,n,21.4,n,n
Cc1cccc(/C=N/n2c(-c3ccccc3)n[nH]c2=S)c1O,n,n,n,n,n
Oc1ccc(Br)cc1C1Nc2ccccc2S1 (centres undefined),n,n,n,n,n
Cc1ccc(-c2nn(CC(=O)N3CCOCC3)c(=O)c3ccccc23)cc1S(=O)(=O)N(C)C,n,n,n,n,n
CCN(CC)/C(=N\S(=O)(=O)c1ccccc1C)c1ccccc1,n,n,n,n,n
COC(=O)c1ccccc1S(=O)(=O)N1CCC(C(=O)NC2CCCCC2C)CC1 (centres undefined),n,n,n,n,n
Cc1ccc(S(=O)(=O)N2C[C@H]3[C@H]4C(=O)N(c5ccccc5)C(=O)[C@H]4CC(=O)[C@H]3[C@@H]2c2ccccc2F)cc1,x,x,25.0,x,x
COc1cccc(NC(=O)CSc2ccc3nnc(CCNC(=O)c4ccccc4)n3n2)c1,n,n,20,n,n
CC(C)(C)c1cc[n+](C2=C([O-])c3ccccc3C(=O)/C2=N\S(=O)(=O)c2cccs2)cc1,n,n,31,n,n
COc1ccc(Cn2c(=O)sc3ccccc32)cc1,n,n,31,n,n
COc1ccccc1CN(C)C[C@H]1OCc2cnnn2CCCC(=O)N([C@H](C)CO)C[C@@H]1C,x,x,n,x,x
SMILES,MIN6 prolif,A3A deaminase,NRP1-CendR mod,A3G deaminase,VLA-4 inh
C=C(Cl)COc1ccc2c(C)cc(=O)oc2c1,n,n,n,n,n
CC(CCc1ccccc1)NS(=O)(=O)c1ccccc1F (centres undefined),n,n,n,n,n
COc1ccc(N(C(=O)c2ccco2)C(C(=O)NC2CCCC2)c2cccs2)cc1OC (centres undefined),n,n,n,n,n
O=S(=O)(c1ccccc1)c1nc(-c2ccc(Cl)cc2)oc1NCCCN1CCOCC1,n,n,n,n,x
Cc1ccc(Cl)cc1N(CC(=O)NC1CCCC1)C(=O)c1csnn1,n,n,n,n,n
CC(C)C(=O)Nc1ccc2c(c1)nc(CCN1CCCCC1)n2C,n,n,n,n,n
Cc1c2cc[n+](CCN3CCCCC3)cc2c(C)c2c1[nH]c1ccc(O)cc12,x,x,33.9,x,x
COc1cccc2cc(C(C)N(CCCN3CCOCC3)C(=S)Nc3cccc(C)c3)oc12 (centres undefined),n,n,39,n,n
O=C([C@@H]1CC=C[C@@H]2CCN(C3CCCCC3)C(=O)[C@@H]21)N1CCN(c2ccccc2)CC1,n,n,23,n,n
COc1cc2c(cc1OC)C(c1ccc(N(C)C)cc1)CC(=O)N2 (centres undefined),n,n,n,n,n
CCCSc1ccc([C@H]2N[C@@](C)(C(=O)OC)[C@H]3C(=O)N(C)C(=O)[C@@H]23)cc1OC,n,n,27.5,n,n
COc1ccc2c(c1OC)CN1CCc3cc4c(cc3[C@@H]1[C@@H]2O)OCO4,n,n,28.7,n,n
O=C(COC(=O)c1ccc2c(c1)OCO2)NCc1ccc2c(c1)OCO2,n,n,n,n,n
O=S1(=O)N[C@@H](Cc2ccccc2)COc2cc(N3CCSCC3)ccc21,x,x,n,x,x
O=C(c1ccc([N+](=O)[O-])cc1)N1CCN(c2ncc(Br)cn2)CC1,n,n,n,n,n
Cc1cccc(NC(=O)c2ccc(OCc3c(C)noc3C)cc2)c1,n,n,29,n,n
Cc1ccccc1C(=O)NCC(=O)N1CCN(C/C=C/c2ccccc2)CC1,n,n,n,n,n
Cc1[nH]n(C(N)=S)c(=O)c1N=Nc1ccc([N+](=O)[O-])cc1Cl,n,n,38.7,n,n
O=C(O)c1cccc(N2C(=O)C=CC2=O)c1,x,x,n,x,x
COc1cccc(CCC2C(=O)CCCC2=O)c1,x,x,n,x,x
O=C(CCc1ccccc1)NC1(Cc2ccccc2)CCN(CCc2cccs2)C1=O (centres undefined),n,n,19.4,n,n
NC(=O)COC(=O)c1c2c(nc3ccccc13)CCCC2,n,n,n,n,n
COc1cc2oc(=O)ccc2cc1[C@@H](O)[C@@H]1OC(C)(C)OC1(C)C,n,n,26.7,n,n
Cc1cc2cc(CNC(=S)NCc3ccccc3)ccc2n1C,n,n,22.0,n,n
CCNC(=O)NC(=O)CSc1ccccc1F,n,n,35,n,n
SMILES,MIN6 prolif,A3A deaminase,NRP1-CendR mod,A3G deaminase,VLA-4 inh
CN1CCN(/N=C/c2c3ccccc3c(Cl)c3ccccc23)CC1,n,n,n,n,57.2
O=C(CN1CCOCC1)N/N=C/C=C/c1ccccc1,8.9,n,n,n,n
O=C(NCc1ccccc1)c1cccc(S(=O)(=O)N2CCCCC2)c1,n,n,30.8,n,n
Cc1ccc(C(=O)C2=C(O)C(=O)N(c3ncccn3)C2c2ccccc2F)o1 (centres undefined),n,n,n,n,n
CCCCNC(=O)NNC(=O)c1cc(C)on1,n,n,n,n,n
Cc1cnc(C(=O)OCC(=O)N2CCC(C)CC2)cn1,n,n,23,n,n
OCC[C@@H]1C[C@H](O)[C@@H](O)[C@@]2(CCCO2)O1,n,n,24.2,n,x
